Screens: PubChem, Center for Chemical Genomics, University of Michigan
Dicer inh – inhibitors of Dicer pre-microRNA processing, primary screen, biochemical, cat-ELCCA, chemiluminescence. Endoribonuclease Dicer (Homo sapiens), Q9UPY3. cat-ELCCA pre-miR-21 Dicer processing; active compounds read high. z-score at 25 µM. hit rate 6% among 47,000. AID 1347074, 2019; in the data active = z-score above about 3, passing the limit was not always enough;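 also: higher signal means more uncleaved substrate so more Dicer inhibition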
Hits are given with their value; n = inactive. The sample as a whole holds a higher share of hits than the screen did.

SMILES	Dicer inh
Cc1cc(C)nc(NS(=O)(=O)c2ccc(Nc3nc(-c4c(C)nc5ncccn45)cs3)cc2)n1	n
CCOc1cc(N2CCOCC2)c(OCC)cc1NS(=O)(=O)c1ccc(OC)cc1	n
Cc1ccc2c(c1)-c1cc(C)nn1C(c1ccc3c(c1)OCO3)N2 (stereo unspecified)	n
CCOC(=O)C1=C(C)NC(C)=C(C(=O)OC)C1c1cccc([N+](=O)[O-])c1 (stereo unspecified)	n
CN(C)c1ccc(CNc2nc3ccccc3n2CCN2CCCCC2)cc1	n
C(=C\c1nnnn1-c1ccccc1)/NCc1ccccc1	n
COc1c(Cl)cc(Cl)c(OC)c1C(=O)NC(=O)Nc1c(Cl)cc([N+](=O)[O-])cc1Cl	n
CC1(C)CC(=O)c2sc(NC(=O)CSc3nc(-c4ccccc4)c(C#N)c(=O)[nH]3)nc2C1	4.1
CC(C)N(Cc1ccccc1)S(=O)(=O)c1ccc(CNC(=O)c2ccc(Cl)cc2)s1	n
Cc1ccc(Sc2ccc(NC(=O)Nc3ccc(SC(F)(F)F)cc3)cn2)cc1	n
Fc1ccc(N=CNc2ccc(F)cc2F)c(F)c1	n
N#C/C(=N\Nc1ccc(OC(F)(F)F)cc1)C(=O)c1ccsc1	n
CN=C(Nc1cc(C)c(C)cc1C)SC	n
O=c1[nH]c(=O)n(C2CCCO2)cc1F (stereo unspecified)	n
COC(=O)C1=C(C(=O)OC)SC(=C2C(=S)C(C)(C)N(C(=O)C(C)C)c3cc(C)ccc32)S1	n
COc1cccc(OC)c1C(=O)Nc1c(C)c(N2CCCC2)cc2c1C(C)(C)CC2(C)C	n
O=C(Cn1cc(C(=O)c2ccco2)c2ccccc21)NCc1cccs1	n
Cc1nc(-c2cccs2)sc1C(=O)NNC(=O)Nc1ccc(Cl)cc1	n
COc1ccc(-n2c(CCC(=O)O)ccc2-c2cccs2)cc1	n
COc1ccc(CN2CCN(Cc3ccccc3Br)CC2)c(OC)c1	n
O=c1[nH]cc(NCc2ccccc2)c(=O)[nH]1	n
O=c1[nH]c(CN2CCCCC2)nc2c1oc1ccccc12	n
O=C(NCc1csc2ccccc12)C1CC1	n
Cc1cc(C)nc(N2CCN(c3nc(C)cc(C)n3)CC2)n1	4.2
CC(C)(C)NNC(=O)c1ccccc1N	n
SMILES	Dicer inh
O=C1c2cccc3c(Sc4ccccc4)ccc(c23)C(=O)N1NCCO	3.2
CCOc1ccc(C(Nc2ccccn2)c2ccc3ccc(C)nc3c2O)cc1 (stereo unspecified)	n
CSc1nc2nccc(NC(=O)c3cccc(C)c3)n2n1	n
CCN(CC)S(=O)(=O)c1ccc(-c2ccc(S(=O)(=O)N(CC)CC)s2)s1	n
CC1=CC(C)(C)N(C(=O)Nc2ccccc2)c2c(C)cc(C)cc21	n
COC(=O)Nc1cc(C)nc2ccccc12	n
COC(=O)C1=C(C)NC2=C(C(=O)CC(c3ccccc3)C2)C1c1ccc(C)o1 (stereo unspecified)	n
COC(=O)C1=C(C)Nc2nnnn2C1c1ccc(Cl)cc1 (stereo unspecified)	n
Cc1ccc(OCC(O)CN2C(=O)NC(C)(C)C2=O)cc1 (stereo unspecified)	n
N#CC1=C(N)Oc2n[nH]c(-c3ccccc3)c2C12C(=O)Nc1ccc(F)cc12 (stereo unspecified)	n
Nc1ccc(Oc2ccccc2)cc1	5
FC(F)(F)c1cc(-c2ccccc2)n[nH]1	n
FC(F)(F)c1cc(Cl)cnc1NN=C1C2CC3CC(C2)CC1C3	n
Cc1cc(NC(=O)c2cc(C(C)(C)C)oc2C)nc(C)n1	n
CCOC(=O)c1sc(NC(=O)c2sc3ccccc3c2Cl)nc1C	n
COc1cc(OC)cc(-c2nc(-c3ccccc3)c3ccccn23)c1	n
COc1ccc(-c2c(C(F)(F)F)[nH]n3c(=O)cc(-c4cccc([N+](=O)[O-])c4)nc23)cc1	n
CCOC(=O)C1=C(C)NC(SC)=NC1c1cccs1 (stereo unspecified)	n
Cc1nc(C)c(-c2csc(Nc3ccc(N(C)C)cc3)n2)s1	4.1
O=C(O)CCS(=O)(=O)CCC(=O)O	n
CC1=C(OS(=O)(=O)c2cc(C)c(Cl)cc2Cl)C(=O)CC1	n
CCOC(=O)C(=CNc1cc(C(F)(F)F)ccc1F)C(=O)OCC	n
CC1CN(c2nc3ccccc3nc2SCC(=O)N2CCN(C3CCCCC3)CC2)CC(C)O1 (stereo unspecified)	n
N#Cc1c(-c2ccc(Cl)cc2)nc(Nc2ccc(Cl)cc2)[nH]c1=O	n
Cc1cc(Oc2ccc(C(F)(F)F)cc2[N+](=O)[O-])n(-c2ccccc2)n1	n
SMILES	Dicer inh
Brc1ccc(-n2nnnc2/C=C/N2CCCCCC2)cc1	n
Cc1nn2c3c(cnc2c1-c1ccc(F)cc1)C(=O)CC(c1ccc(F)cc1)C3 (stereo unspecified)	n
COC(=O)Cc1c(-c2ccccc2)c2cc(Br)ccc2[nH]c1=O	3.9
COC(=O)c1ccccc1OCC(O)Cn1c[n+](C)c2cc(C)c(C)cc21 (stereo unspecified)	n
CCOC(=O)c1[nH]c(COC(C)=O)c(C(C)=O)c1C	n
COc1cccc(C2C3=C(Nc4c2c(=O)n(C)c(=O)n4C)c2ccccc2C3=O)c1 (stereo unspecified)	n
Cc1ccc(-c2cc(O)cc3sc(=O)oc23)cc1Cl	5.3
O=C(NCc1ccccn1)c1cc2n(n1)C(C(F)(F)F)CC(c1ccco1)N2 (stereo unspecified)	n
Cc1ccc(C(C2=C(O)CC(C)(C)CC2=O)C2C(=O)CC(C)(C)CC2=O)o1 (stereo unspecified)	n
CC1CC(=O)c2cnn(-c3nc4ccccc4s3)c2C1 (stereo unspecified)	3
CCCCc1cc(C)c2[nH]cc(C(=O)O)c(=O)c2c1	n
Cc1ccc(S(=O)(=O)N2CCN(S(=O)(=O)c3ccc4ccccc4c3)CC2)cc1	3.4
COC(=O)C1=C(C)NC2=C(C(=O)CCC2)C1c1cc([N+](=O)[O-])c(C)s1 (stereo unspecified)	n
CCCCCCCC(=O)Nc1nnc(Sc2ccnc3cc(Cl)ccc23)s1	n
CC(C)S(=O)(=O)c1cnc(COc2ccc(C(C)(C)C)cc2)nc1N	n
COC(=O)c1ccc2nsnc2c1	3.8
C/C(Nc1ccc(F)cc1)=C1/CCOC1=O	3.2
CN(C)c1ccc(-c2nc3n(n2)C(c2cccnc2)C2=C(CCCC2=O)N3)cc1 (stereo unspecified)	n
O=C(CCC1CCCC1)N1CCN(S(=O)(=O)c2ccc3ccccc3c2)CC1	3.1
CSc1ccc(-c2ccc(SC)cc2)cc1	n
Cc1[nH]n(-c2nc3ccccc3[nH]2)c(=O)c1C1OC(=O)c2ccccc21 (stereo unspecified)	3.8
CSc1sc(C#N)c2c1S(=O)(=O)N(C)c1ccccc1-2	n
O=S(=O)(c1ccc(Cl)cc1)N1CCN(c2cccc(Cl)c2)CC1	3.1
O=[N+]([O-])c1cccc2cn[nH]c12	n
CCCNC(=S)N1CCC(C(=O)c2ccc(C)cc2)CC1	n
SMILES	Dicer inh
CSc1ccc(C2C(C(=O)OCCOc3ccccc3)=C(C)NC3=C2C(=O)CC(C)(C)C3)cc1 (stereo unspecified)	n
S=C(NCCCNC1CCCCC1)Nc1cc(Cl)ccc1Cl	n
CCOC(=O)N1c2ccccc2C(C)(c2ccccc2)CC1(C)C (stereo unspecified)	n
Cc1onc(-c2c(Cl)cccc2Cl)c1NC(=O)Oc1ccc(F)cc1Cl	n
C=CCOc1ccc(/C(O)=C2/C(=O)C(=O)N(CCCOC)C23C(=O)N(C)c2ccccc23)cc1C (stereo unspecified)	n
O=c1[nH]c(CN2CCOCC2)nc2ccccc12	6.9
COc1ccc(OC)c(NS(=O)(=O)c2ccc(Br)cc2)c1	n
COC(=O)c1sc(N2C(=O)c3oc4cc(C)c(C)cc4c(=O)c3C2c2ccc(O)cc2)nc1C (stereo unspecified)	n
